This note sets out measurements from PubChem BioAssay.

Molecules are shown by their SMILES. Unmarked numbers belong to inactive results. Activity calls are given as the source filed them.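 Rule for the calls: active = thallium flux through the channel raised or lowered by more than 3 SD from vehicle-only wells, actives on both sides; inactive = the rest.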

What all share (assay): modulators of BK channel variants, profiling panel, selectivity assay, cell-based, U2OS BacMam, thallium flux, beta subunits (AID 1259406);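 note: initial slope of Thallos dye fluorescence rise after thallium is added; log ratio against the mean of 0.3% DMSO vehicle wells on the same plate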
One test deals with F380Y. To be noted: at 30 µM.
The test system of another test is F380Y/beta1. To be noted: at 30 µM.
A further test relates to F380Y/beta2Delta. To be noted: at 30 µM.
The next test has as its system F380Y/beta4. To be noted: at 30 µM.
The target in test [1] is Calcium-activated potassium channel subunit alpha-1 (Homo sapiens) + Leucine-rich repeat-containing protein 26 (Homo sapiens) (UniProt Q12791+Q2I0M4). To be noted: F380Y/Slo1WT/gamma1, at 30 µM.
Sequence of Calcium-activated potassium channel subunit alpha-1 (Homo sapiens) + Leucine-rich repeat-containing protein 26 (Homo sapiens) (Q2I0M4 whole entry, looked up, one chain of several): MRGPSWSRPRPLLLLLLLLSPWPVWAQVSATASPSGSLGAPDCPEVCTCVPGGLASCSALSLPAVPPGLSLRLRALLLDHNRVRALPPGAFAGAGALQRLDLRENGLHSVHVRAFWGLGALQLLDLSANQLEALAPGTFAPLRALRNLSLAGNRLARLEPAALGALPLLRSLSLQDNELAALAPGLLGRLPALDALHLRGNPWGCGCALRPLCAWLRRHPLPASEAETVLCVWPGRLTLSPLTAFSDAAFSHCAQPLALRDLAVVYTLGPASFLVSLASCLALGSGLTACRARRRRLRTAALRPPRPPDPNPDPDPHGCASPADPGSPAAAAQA
For another test, the system named is R275C. To be noted: at 30 µM.
A further test has as its system R275C/beta1. To be noted: at 30 µM.
For a further test, the system named is R275C/beta2Delta. To be noted: at 30 µM.
The test system of another test is R275C/beta4. To be noted: at 30 µM.
For a further test, the system named is R275C/Slo1WT/beta2. To be noted: at 30 µM.

Turning to `O=c1[nH]c2ccc(Cl)cc2c2oc(-c3ccccc3)nc12`, the log fold change Tl+ flux is -0.0228 with F380Y; 0.00567 in the test on F380Y/beta1; -0.059 with F380Y/beta2Delta; -0.0224 in the test with F380Y/beta4; -0.0128 in test [1]; 0.01 in the test with R275C. Also, the log fold change Tl+ flux was 0.031 in the test with R275C/beta1, 0.0322 in the test on R275C/beta2Delta, 0.0357 with R275C/beta4 and -0.0021 in the test with R275C/Slo1WT/beta2.
Regarding `CC(C)n1c(SCC(=O)c2ccccc2)nc2cc(Cl)ccc21`, the log fold change Tl+ flux in the test with F380Y was -0.0377; with F380Y/beta1, -0.0145; in the test with F380Y/beta2Delta it was -0.0247; in the test with F380Y/beta4 it was -0.709 (active); in test [1] it was -1.05 (active); with R275C, -0.667 (active). For the same molecule, the log fold change Tl+ flux with R275C/beta1 is -0.35 (active); with R275C/beta2Delta, -0.0838 (active); in the test with R275C/beta4 it was -0.0424; with R275C/Slo1WT/beta2, -0.173 (active).
For `O=S(=O)(Oc1ccc(F)cc1F)c1cccc(S(=O)(=O)Oc2ccc(F)cc2F)c1`, the log fold change Tl+ flux in the test with F380Y was -0.193 (active); in the test on F380Y/beta1, -0.0152; in the test with F380Y/beta2Delta it was 0.00173; in the test with F380Y/beta4, -0.485 (active); in test [1] it was -0.264 (active); in the test on R275C, -0.229 (active). In addition, the log fold change Tl+ flux in the test on R275C/beta1 is -0.209 (active); in the test on R275C/beta2Delta, -0.0138; in the test on R275C/beta4 it was -0.144 (active); in the test on R275C/Slo1WT/beta2 it was -0.0996.
On to `O=C(Nc1ccc(Cl)cc1)c1cnccc1C(F)(F)F`, for which the log fold change Tl+ flux with F380Y is 0.0622; in the test with F380Y/beta1 it was 0.0187; in the test with F380Y/beta2Delta it was 0.066; with F380Y/beta4, 0.0347; in test [1], -0.0423; in the test with R275C it was 0.0193. Moreover, the log fold change Tl+ flux in the test with R275C/beta1 is 0.0288; with R275C/beta2Delta, -0.00135; in the test with R275C/beta4, 0.0311; in the test with R275C/Slo1WT/beta2 it was -0.0457.
Regarding `Clc1ccc(Sc2cn[nH]c2-c2ccc3c(c2)OCCO3)cc1`, the log fold change Tl+ flux in the test with F380Y is -0.025; in the test with F380Y/beta1, -0.0285; with F380Y/beta2Delta it was -0.0116; with F380Y/beta4, 0.0103; in test [1], -0.102; in the test with R275C, 0.0336. In addition, the log fold change Tl+ flux in the test with R275C/beta1 is -0.00464; in the test on R275C/beta2Delta it was -0.0611; with R275C/beta4, -0.0292; in the test with R275C/Slo1WT/beta2 it was -0.0512.
Regarding `Cc1cc(NC(=O)Nc2nc(-c3ccc(C)c(Cl)c3)c(C)s2)c(C(F)(F)F)o1`, the log fold change Tl+ flux was 0.0531 with F380Y; 0.0378 in the test on F380Y/beta1; 0.0304 in the test with F380Y/beta2Delta; -0.0149 with F380Y/beta4; 0.0333 in test [1]; 0.0173 in the test with R275C. In addition, the log fold change Tl+ flux in the test on R275C/beta1 is -0.0274; with R275C/beta2Delta, 0.015; in the test on R275C/beta4 it was 0.0593; with R275C/Slo1WT/beta2 it was 0.0144.
As to `O=[N+]([O-])c1cnc(Sc2nccc(-c3cccnc3)n2)s1`, the log fold change Tl+ flux was -0.00331 in the test with F380Y; 0.0246 with F380Y/beta1; -0.0191 in the test on F380Y/beta2Delta; 0.00729 in the test on F380Y/beta4; -0.074 in [1]; 0.0275 with R275C. Moreover, the log fold change Tl+ flux in the test with R275C/beta1 is 0.026; with R275C/beta2Delta it was -0.0186; with R275C/beta4 it was 0.0146; in the test with R275C/Slo1WT/beta2, -0.0189.
Turning to `FC(F)(F)c1cc(C=Cc2noc(-c3ccc(CN4CCCC4)cc3)n2)cc(C(F)(F)F)c1`, the log fold change Tl+ flux in the test on F380Y was -0.0963; in the test on F380Y/beta1, 0.0303; in the test with F380Y/beta2Delta, -0.0239; in the test on F380Y/beta4, -0.0108; in test [1], 0.0236; in the test with R275C it was -0.0044. The log fold change Tl+ flux in the test on R275C/beta1 was 0.00631; with R275C/beta2Delta, -0.0502; in the test on R275C/beta4, -0.00136; in the test on R275C/Slo1WT/beta2, -0.00667.
As to `CC(=O)c1sc(SCc2ccc(Cl)cc2)c2c1CC(C)(C)CC2=O`, the log fold change Tl+ flux with F380Y was -0.0184; in the test with F380Y/beta1 it was 0.0319; in the test with F380Y/beta2Delta, 0.0184; in the test on F380Y/beta4 it was -0.123 (active); in [1] it was -0.0796; with R275C it was 0.014. The log fold change Tl+ flux is -0.034 in the test on R275C/beta1, -0.0422 in the test on R275C/beta2Delta, 0.00684 in the test with R275C/beta4 and 0.00246 in the test on R275C/Slo1WT/beta2.
Take `Fc1cccc(Cl)c1CSc1nccn1-c1cccnc1`: the log fold change Tl+ flux with F380Y was 0.00886; with F380Y/beta1, 0.00855; with F380Y/beta2Delta, 0.00345; in the test with F380Y/beta4, 0.0175; in [1] it was 0.00834; with R275C, 0.0131. For the same molecule, the log fold change Tl+ flux with R275C/beta1 is 0.0289; in the test with R275C/beta2Delta it was 0.0125; with R275C/beta4, 0.0207; in the test with R275C/Slo1WT/beta2, 0.0418.
In the case of `O=C1c2ccccc2NC(c2cc(Cl)cc(Cl)c2O)N1Cc1cccnc1` (stereo not given), the log fold change Tl+ flux is 0.0629 in the test on F380Y; 0.0897 (active) in the test on F380Y/beta1; 0.0333 in the test on F380Y/beta2Delta; 0.104 (active) in the test on F380Y/beta4; 0.0598 in test [1]; 0.00967 in the test on R275C. For the same molecule, the log fold change Tl+ flux in the test on R275C/beta1 was 0.0327; with R275C/beta2Delta it was 0.0578; in the test with R275C/beta4 it was 0.0953 (active); in the test with R275C/Slo1WT/beta2 it was -0.0554.
With `OC(Cc1ccccc1)(c1ccccc1)c1ccccc1N=Cc1ccc2c(c1)OCO2` (stereo not given), the log fold change Tl+ flux with F380Y is 0.00821; with F380Y/beta1, 0.0126; in the test with F380Y/beta2Delta, -0.0347; in the test with F380Y/beta4, -0.0765; in test [1] it was -0.0874; with R275C, -0.0385. Besides, the log fold change Tl+ flux is -0.0387 with R275C/beta1, -0.0661 in the test on R275C/beta2Delta, -0.00775 in the test with R275C/beta4 and -0.0302 with R275C/Slo1WT/beta2.
In the case of `CN1c2ccsc2C(=O)C(=NNc2cccc(C(F)(F)F)c2)S1(=O)=O`, the log fold change Tl+ flux was -0.0122 in the test with F380Y; 0.00552 with F380Y/beta1; 0.00348 in the test with F380Y/beta2Delta; 0.0228 in the test on F380Y/beta4; -0.0208 in [1]; -0.00855 in the test on R275C. The log fold change Tl+ flux in the test with R275C/beta1 is 0.0113; in the test on R275C/beta2Delta, 0.00493; with R275C/beta4, -0.00494; with R275C/Slo1WT/beta2, -0.0248.
